High-throughput results: PubChem BioAssay, several laboratories
TRAIL sens C8 = caspase-8 TRAIL sensitization. 360,000 compounds, 1% hits. inhibition (viability loss, TRAIL sensitization), % at 10 µM. NB7+C8 cells + TRAIL, ATPlite viability luminescence;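 active = compounds causing at least 50% loss of cell viability in the single-dose screen, relative to plate controls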
Platelet DG rel = platelet dense granule release activity. AID 1663. inhibition, %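 (compounds screened at 7.5 µM in platelet-rich plasma)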. human platelet-rich plasma, SFLLRN dense granule ATP release, luminescence. 300,000 compounds, 0.22% hits;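 active = mean replicate score, as percent of positive control, at or above 50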
PPC-1+TRAIL kill = kills PPC-1 cancer cells in the presence of TRAIL. PPC-1 cells + TRAIL, ATPLite viability luminescence. cell killing (% activity), % at 4 µM or 5 µM. 220,000 compounds, 0.41% hits. AID 1443;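 active = cell killing above 50% in the first pass at 4 µM, then a duplicate retest at 5 µM averaging 50% or more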;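 note: plate controls were cells with TRAIL plus DMSO for no effect and medium-only wells lacking cells for full effect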
STAT1 blocker = reduces IFN-gamma driven STAT1 reporter signal | NIH 3T3 STAT1-luciferase reporter, luminescence | inhibition, % at 5.5 µM | 200,000 compounds, 0.35% hits | AID 920;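 active = inhibition above a set limit, the mean inhibition across all tested compounds plus 3 SD, cut at about 34% in these data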;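 note: 0% = IFN-gamma with DMSO and 100% = IFN-gamma with 300 µM nifuroxazide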
STAT3 blocker = inhibitors of IL-6 induced STAT3 signaling | 190,000 compounds, 0.89% hits | U3A cells, IL-6 STAT3-luciferase reporter, luminescence; host cell line lacks STAT1 | inhibition, % at 5.5 µM;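 active = inhibition above the mean inhibition across all screened compounds plus 3 SD, cut at about 44% in these data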;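 note: 0% = DMSO only wells and 100% = 100 µM nifuroxazide control wells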
PPC1 cytotox = kills PPC-1 cells | shares compounds with PPC-1+TRAIL kill | PPC-1 viability, ATPlite luminescence, overnight | cytotoxicity, % at 5 µM | 1,200 compounds, 50% hits | AID 1447;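 active = reconfirmed compounds whose average cytotoxicity reaches 50% or more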;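 note: 0% = DMSO-treated cells and 100% = wells holding medium but no cells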
* marks the source's active call; other numbers are inactive results; / = not tested or not shown. Rows were chosen to be rich in hits. Some 1.6% of all compounds tested hit in one or more screens of this group.

SMILES	TRAIL sens C8	Platelet DG rel	PPC-1+TRAIL kill	STAT1 blocker	STAT3 blocker	PPC1 cytotox
O=C(O)c1c2c(nc3ccccc13)/C(=C/c1ccc(O)cc1)CC2	58*	-8	48	43*	58*	49
O=C(Nc1cccc(C(=O)N2CCCCC2)c1)C1CCCCC1	-6	/	/	/	/	/
Cn1c(NC(=O)c2ccco2)c(-c2ccccc2)c(=O)c2ccccc21	-21	0	8	7	0	-12
CCOc1cc(/C=N/Nc2cc(C)nc(-n3nc(C)cc3C)n2)ccc1O	15	1	58*	/	/	54*
O=C(CC1(O)C(=O)Nc2ccc(Br)cc21)c1ccccc1 (centres undefined)	-2	/	/	/	/	/
COc1ccc(-c2n(Cc3ccccc3)c3ccccc3[n+]2Cc2ccccc2)cc1	25	21	8	7	22	5
COc1cccc(-c2nnn(CC(=O)Nc3cc(OC)c(NC(=O)c4ccco4)cc3OC)n2)c1	-3	-5	8	2	-4	19
c1cc2c(cc1C1=NNC(=NC3CC3)SC1)OCCO2	92*	75*	89*	94*	108*	88*
CCOc1ccc2nc(NC(=O)Cc3cccs3)sc2c1	1	-11	6	-31	-3	/
COc1ccc(-c2cn3cc(C)ccc3n2)cc1F	73*	5	74*	63*	87*	74*
CCOC(=O)CN1C(=O)/C(=C/c2ccccc2Br)Oc2ccccc21	-14	-8	/	/	/	/
CCC(C(=O)O)n1c2ccccc2c2cn[nH]c(=O)c21 (centres undefined)	6	-3	/	/	/	/
COc1cc(SC)ccc1C(=O)Nc1ccc2c(c1)OCO2	38	1	42	-57	9	40
Cc1ccc(NC(=O)CCC(=O)NNC(=O)c2ccccc2[N+](=O)[O-])c(C)c1	-2	2	-10	-6	-5	-7
Cc1ccc(S(=O)(=O)C(C#N)c2nc3ccccc3nc2N2CCCCC2)cc1 (centres undefined)	/	/	3	/	/	/
Cn1ncc(Br)c1C(=O)N1CCCCCC1	5	-5	/	/	/	/
CCNC(=O)CN(c1ccccc1)S(=O)(=O)c1ccc(Cl)cc1	-4	0	-4	6	-7	1
COc1ccc(CN(C(=O)c2cccs2)C(C(=O)NC2CCCCC2)c2ccc3ncccc3c2)cc1 (centres undefined)	-1	2	13	22	-8	/
CCN(CC)c1ccc(S(=O)(=O)N2CCOCC2)cc1NC(=O)CNCc1cccc(Cl)c1	-2	/	/	/	/	/
COc1ccc(S(=O)(=O)N2CCC(C(=O)NCCC(=O)NCc3cccnc3)CC2)cc1	-17	/	/	/	/	/
O=C1CC(c2ccc3c(c2)OCO3)c2cc3c(cc2N1)OCCO3 (centres undefined)	-4	6	18	0	4	22
Fc1ccc(CO/N=C/C2=C(Cl)c3ccccc3CC2)cc1	-6	1	3	4	-2	-5
COc1cccc(OCCSc2nnc3sc4ccccc4n23)c1	7	2	34	-3	14	/
O=C(Nc1ccccc1NS(=O)(=O)c1ccc(F)cc1)C1CCC1	2	6	6	7	6	11
Cc1cc2nc3ccc(=[N+](C)C)cc-3sc2cc1N	51*	7	72*	/	/	72*
SMILES	TRAIL sens C8	Platelet DG rel	PPC-1+TRAIL kill	STAT1 blocker	STAT3 blocker	PPC1 cytotox
Cc1ccc([C@H]2C[C@H](n3cc(C4CC4)nn3)[C@@H](O)CN2C(=O)C2CCCCC2)cc1	-4	/	/	/	/	/
COC(=O)c1ccc2nc(-c3cccc(N)c3)cn2c1	72*	14	66*	60*	74*	67*
O=C(Nc1ccc(C(=O)N2CCCCC2)cc1)c1ccccc1	4	/	/	/	/	/
O=C(Nc1ccc2oc(-c3ccccc3)nc2c1)C1CCCO1 (centres undefined)	31	8	17	-63	-9	/
O=C(Nc1ccc(NC(=O)c2ccco2)nc1)c1ccccn1	42	21	29	-28	30	/
COc1ccc(S(=O)(=O)Nc2ccc(O)c3ccccc23)cc1	19	-5	16	2	-37	4
Cc1ccc(C(=O)Nc2nccs2)cc1	24	-3	7	-6	-54	4
Cc1ccc(C(=O)Nc2ccc(O)c(C(=O)O)c2)o1	-1	10	-1	6	1	-7
Cc1nc(SCC(=O)Nc2nc3ccccc3s2)c(C#N)c(C)c1C	95*	11	96*	58*	88*	96*
CC(C)NC(=O)C1CCCN(S(=O)(=O)c2cccs2)C1 (centres undefined)	-11	1	9	-1	5	1
O=C(Nc1nnc([C@@H]2C[C@H](O)[C@@H](CO)O2)s1)c1cccc2ccccc12	4	/	/	/	/	/
COc1ccc(/C=C2\CCC(C3CCCC3)C2=O)cc1 (centres undefined)	-1	0	/	/	/	/
Cc1nn(C)c(C)c1CN(C)S(=O)(=O)c1ccc(F)cc1	13	1	13	16	24	/
Clc1ccccc1-c1nnc(-c2cccs2)o1	31	3	28	-48	1	/
Cc1ccc(N/C=C/C(=O)c2cccs2)cc1C	78*	16	71*	53*	66*	71*
C=CCNc1ncnc2c1cnn2-c1ccc(C)cc1C	-3	-4	14	-5	-7	/
Cc1noc(C)c1COc1ccccc1C(=O)N1CCN(S(=O)(=O)c2ccc(C(C)C)cc2)CC1	-9	/	/	/	/	/
COC(=O)[C@H](CCSC)NC(=O)N1CCC(C)CC1	-12	10	-5	-1	3	-2
CC(C(=O)NC(=O)NC1CCCCC1)N1CCN(c2ccc(O)cc2)CC1 (centres undefined)	-14	/	/	/	/	/
Nc1nc(CCl)nc(N(c2ccccc2)c2ccccc2)n1	93*	11	90*	/	/	90*
C[C@@H]1CCCCO[C@H](CN(C)Cc2ccc(C(=O)O)cc2)[C@H](C)CN([C@@H](C)CO)C(=O)c2cc(NC(=O)Nc3ccc(C(F)(F)F)cc3)ccc2O1	-2	/	/	/	/	/
O=C1NC[C@@H](CCCCN2CCN(CCc3ccc(O)cc3)C(=O)C2=O)N(CCc2ccc(O)cc2)C1=O	-3	/	/	/	/	/
Cc1nc2cc(NC(=O)Nc3nccs3)ccc2n1C	66*	-4	54*	-3	39	51*
Cc1ccc(C(=O)Nc2cccc3ccccc23)cc1	-3	-4	/	/	/	/
Cc1c(C(=O)NCc2ccc(C(C)C)cc2)sc(=O)n1Cc1ccc(S(=O)(=O)N(C)C)cc1	0	/	/	/	/	/
Cc1ccc(C(=O)NCCc2cccs2)cc1	78*	-9	69*	58*	81*	67*
C#CCOCCOCCOCCNc1nc(N2CCN(C(=O)CCCCCCCCCCNC(=O)[C@H](CCC(=O)O)n3cc(CCCCCN)nn3)CC2)nc(N2CCN(C(=O)CCCCCCCCCCNC(=O)[C@@H]([C@H](C)O)n3cc(C)nn3)CC2)n1	-7	/	/	/	/	/
Cc1cc(N2CC(=O)N(CCc3ccccc3)C(=O)C2)n2ncnc2n1	-18	-10	10	4	5	-2
COc1ccc(-c2nc(NC(=O)c3ccco3)sc2C)cc1	22	/	/	/	/	/
